A selection: hits, their analogues and other compounds. The true share with any hit is near 3%.
NLRP3 yeast inh – inhibitors of NALP3 inflammasome in yeast. inhibition, % at 10 µM. Yeast reconstituted NLRP3/ASC/caspase-1, beta-gal luminescence, 24 h. 0.39% of 330,000 active;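 active = inhibition of 50% or more; inactive = inhibition below 50%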;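 note: plate controls were induced DMSO wells for no effect and uninduced yeast grown without galactose for full effect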
NALP1 inh – NALP1 inhibition; S. cerevisiae NALP1/ASC/caspase-1 growth, X-gal OD620, 72 h; 0.61% of 280,000 active; inhibition, % at 10 µM; in the data active = inhibition mostly above about 24%, no sharp cut-off; inactive = mostly below about 32%
SUMO Mot1 rescue – SUMOylation pathway inhibition by Mot1-301 growth rescue. S. cerevisiae Mot1-301 growth rescue, ATP luminescence, 38.5C; percent above DMSO median, 100 means doubled. 1% of 320,000 active. growth rescue, % at 18.8 µM;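 active = every valid replicate shows activation above 250% relative to neutral control wells; inactive = the rest, any valid replicate at or below 250%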;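 note: OY570 slx delta 5 strain wells were the positive control but not used for scaling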
A1 inh – inhibitors of the anti-apoptotic protein A1, read as caspase activation; MEF A1-2A-BIM cells, Caspase-Glo 3/7 luminescence, 3 h; percent of clofoctol response, vehicle zero; caspase activation, % (no concentration beside the values); 0.066% of 330,000 active; AID 2462;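 active = over half of replicate activation scores above 10%, or exactly half above 10 with the replicate mean above 10; inconclusive = replicate mean below 10 yet half the replicates above 10; inactive = over half of replicates below 10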
CHT PAM – allosteric activators of human choline transporter CHT; CHT-expressing cells, membrane potential dye, choline EC20; stronger effect = higher value; LV-AA mutant CHT in HEK293 cells; B-score at 10 µM; 0.49% of 310,000 active; AID 488977;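 active = initial fluorescence not abnormally high and integrated response B-score, plate-corrected, over 3 SD above library mean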
Target sequence (Q9GZV3 whole entry, looked up): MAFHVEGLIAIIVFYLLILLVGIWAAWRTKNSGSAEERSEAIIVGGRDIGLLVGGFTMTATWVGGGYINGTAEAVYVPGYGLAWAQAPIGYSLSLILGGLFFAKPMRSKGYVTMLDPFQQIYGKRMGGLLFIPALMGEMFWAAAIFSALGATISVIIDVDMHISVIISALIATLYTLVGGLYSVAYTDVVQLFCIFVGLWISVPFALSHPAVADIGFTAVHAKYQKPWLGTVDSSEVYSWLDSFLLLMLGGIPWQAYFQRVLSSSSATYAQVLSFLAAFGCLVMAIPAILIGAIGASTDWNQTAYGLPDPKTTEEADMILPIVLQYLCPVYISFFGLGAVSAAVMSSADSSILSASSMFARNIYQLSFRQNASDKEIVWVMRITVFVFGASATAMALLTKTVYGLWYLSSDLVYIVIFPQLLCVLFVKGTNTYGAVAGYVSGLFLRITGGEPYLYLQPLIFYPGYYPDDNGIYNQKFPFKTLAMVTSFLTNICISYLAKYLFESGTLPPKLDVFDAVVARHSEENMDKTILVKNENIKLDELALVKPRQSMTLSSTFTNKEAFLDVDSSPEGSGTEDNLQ
CHT inh – inhibits the human high affinity choline transporter; Q9GZV3; CHT-expressing cells, membrane potential dye, choline response; stronger effect = lower value; B-score at 10 µM; 0.86% of 310,000 active;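 active = B-score over 3 SD under the library average, and starting fluorescence ratio not unusually high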;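 note: choline stimulus applied at its EC90 after an EC20 pre-addition; B-score computed on integrated fluorescence ratio after choline addition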
NALP3 confirm – confirmation of NALP3 inhibitors in yeast; shares compounds with NLRP3 yeast inh; yeast expressing human NALP3, luminescence; inhibition, % at 10 µM; 81% of 1,300 active; AID 435006; in the data active = inhibition above about 48%
Casp1-ASC yeast – counter-screen for NALP3 inhibitors: yeast caspase-1-ASC; AID 488784; inhibition, % at 10 µM; yeast expressing Caspase-1-ASC, luminescence counter screen; 66% of 1,000 active; shares compounds with NLRP3 yeast inh
NALP3 retest – yeast NALP3 inhibition, confirmed on retest | AID 488794 | yeast expressing human NALP3, luminescence read-out | shares compounds with NLRP3 yeast inh | 53% of 1,000 active | inhibition, % at 10 µM
* marks the source's active call; other numbers are inactive results. Cut-off read from the data, not from the text of the source, unless noted: active = inhibition above about 50%; inactive = the rest.

CCOC(=O)c1c(C)[nH]c(C(=O)CN2C(=O)NC3(CCCC3)C2=O)c1C was read as NLRP3 yeast inh -12.4, NALP1 inh 5.3, SUMO Mot1 rescue 12.3, A1 inh 0.7, CHT PAM inactive and CHT inh inactive.
Cn1nnc(NC(=S)NC(=O)c2cccc3c(Br)cccc23)n1 was read as NLRP3 yeast inh 41.3, NALP1 inh 2.4, SUMO Mot1 rescue -12.8, A1 inh -0.1, CHT PAM inactive and CHT inh inactive.
`CCOC(=O)c1csc(NC(=O)c2ccc3c(c2)OCCO3)n1` gave NLRP3 yeast inh 15.0, NALP1 inh -17.2, SUMO Mot1 rescue -16.9, A1 inh -1.5, CHT PAM inactive and CHT inh inactive.
Cc1[nH]c2ccccc2c1C(=O)COC(=O)c1ccc([N+](=O)[O-])s1 was read as NLRP3 yeast inh 55.8*, NALP1 inh 7.4, SUMO Mot1 rescue -4.5, A1 inh inconclusive, CHT PAM inactive, CHT inh inactive, NALP3 confirm 77.6*, Casp1-ASC yeast 85.4* and NALP3 retest 87.0*.
COc1ccc(CCNC(=O)c2ccc3ccccc3n2)cc1 was read as NLRP3 yeast inh 52.3*, NALP1 inh 11.6, SUMO Mot1 rescue -25.3, A1 inh -0.8, CHT PAM inactive, CHT inh inactive, NALP3 confirm 67.2*, Casp1-ASC yeast 41.3 and NALP3 retest 29.5.
C/C=C/c1ccc(OCC(=O)NCc2ccccc2OC)c(OC)c1 was read as NLRP3 yeast inh 50.0*, NALP1 inh -4.0, SUMO Mot1 rescue -6.4, A1 inh 0.5, CHT PAM inactive, CHT inh inactive and NALP3 confirm 25.1.
Screening c1cncc(-c2nc(NCCCn3ccnc3)c3ccccc3n2)c1 returned NLRP3 yeast inh 7.0, NALP1 inh 2.3, SUMO Mot1 rescue 42.3, A1 inh 2.6, CHT PAM inactive and CHT inh inactive.
`CCC(=O)Nc1sc2c(c1C#N)CCC2` gave NLRP3 yeast inh -21.3, NALP1 inh 4.7, SUMO Mot1 rescue 5.2, A1 inh -0.2, CHT PAM inactive and CHT inh inactive.
O=C(NCCCN1CCN(c2ccccc2F)CC1)Nc1ccc(F)cc1 was read as NLRP3 yeast inh 7.9, NALP1 inh 5.0, SUMO Mot1 rescue -2.3, A1 inh 0.9, CHT PAM inactive and CHT inh inactive.
`CCCCC(CC)CN=C(N)NC(N)=NCCCCCCN=C(N)NC(N)=NCC(CC)CCCC` (configuration not stated) gave NLRP3 yeast inh 96.7*, SUMO Mot1 rescue -54.6, A1 inh -0.4, CHT PAM inactive, CHT inh inactive, NALP3 confirm 95.0*, Casp1-ASC yeast 85.7* and NALP3 retest 93.9*.
COc1ccccc1OC(C)C(=O)N1CC(=O)Nc2ccccc21 (configuration not stated) was read as NLRP3 yeast inh 8.1, NALP1 inh -1.7, SUMO Mot1 rescue -6.9, A1 inh 0.1, CHT PAM inactive and CHT inh inactive.
CO/N=C/NC(=O)Cc1cn(-c2ncc(C(F)(F)F)cc2Cl)c2ccccc12 was read as NLRP3 yeast inh 56.2*, NALP1 inh 14.5, SUMO Mot1 rescue -7.3, A1 inh -0.6, CHT PAM inactive, CHT inh inactive, NALP3 confirm 63.5*, Casp1-ASC yeast 38.0 and NALP3 retest 38.5.
Screening CC(C)n1c(-c2ccco2)csc1=Nc1cccnc1 returned NLRP3 yeast inh 52.8*, NALP1 inh 8.7, SUMO Mot1 rescue -2.3, A1 inh -0.4, CHT PAM inactive, CHT inh inactive and NALP3 confirm 11.0.
For COc1cc(C(=O)ON=C2C3CC4CC(C3)CC2C4)cc(OC)c1OC the results were NLRP3 yeast inh 59.3*, NALP1 inh 17.6, SUMO Mot1 rescue -12.5, A1 inh -0.7, CHT PAM inactive, CHT inh inactive, NALP3 confirm 92.4*, Casp1-ASC yeast 40.1 and NALP3 retest 26.1.
For COc1ccc(-n2nnnc2S(=O)(=O)CC(=O)N2CCCCC2)cc1 the results were NLRP3 yeast inh 56.8*, NALP1 inh -3.7, SUMO Mot1 rescue 485.6*, A1 inh 0.8, CHT PAM inactive, CHT inh inactive, NALP3 confirm 62.2*, Casp1-ASC yeast 62.6* and NALP3 retest 38.5.
`Cc1cc(C)n(/N=C/c2ccccc2)c(=O)c1C#N` gave NLRP3 yeast inh 22.4, NALP1 inh 6.7, SUMO Mot1 rescue -1.5, A1 inh 0.5, CHT PAM inactive and CHT inh inactive.
Screening CCCn1nnc(NC(=O)c2sc3ccccc3c2Cl)n1 returned NLRP3 yeast inh 50.7*, NALP1 inh 27.0, SUMO Mot1 rescue 4.4, A1 inh -1.2, CHT PAM inactive, CHT inh inactive, NALP3 confirm 54.5*, Casp1-ASC yeast 45.2 and NALP3 retest 48.5.
For NCCCCCc1nnc(SCC(=O)Nc2cccc(Cl)c2)o1 the results were NLRP3 yeast inh 21.3, NALP1 inh 6.4, SUMO Mot1 rescue -4.1, A1 inh -0.6, CHT PAM inactive and CHT inh inactive.
`Cc1ccc(OCc2nnc(SC(C)C(=O)O)n2-c2ccccc2)cc1` (configuration not stated) gave NLRP3 yeast inh 6.1, NALP1 inh 22.5, SUMO Mot1 rescue -12.5, A1 inh -1.2, CHT PAM inactive and CHT inh inactive.
C#C[C@]1(O)CC[C@H]2[C@@H]3CCc4cc(O)ccc4[C@H]3CC[C@@]21C was read as NLRP3 yeast inh 55.5*, NALP1 inh 49.3*, SUMO Mot1 rescue 1.1, A1 inh -1.1, CHT PAM inactive, CHT inh inactive, NALP3 confirm 68.2*, Casp1-ASC yeast 51.3* and NALP3 retest 43.7.
For O=C(CSc1nnnn1-c1ccc(Cl)cc1)N1CCc2ccccc2C1 the results were NLRP3 yeast inh 56.0*, NALP1 inh -1.1, SUMO Mot1 rescue -2.2, A1 inh -0.3, CHT PAM inactive, CHT inh inactive, NALP3 confirm 69.7*, Casp1-ASC yeast 78.0* and NALP3 retest 85.5*.
Screening Cc1c(C=O)c2ccccn2c1C(=O)c1ccccc1 returned NLRP3 yeast inh 55.8*, NALP1 inh 18.6, SUMO Mot1 rescue 3.5, A1 inh -0.1, CHT PAM inactive, CHT inh inactive, NALP3 confirm 58.6*, Casp1-ASC yeast 54.9* and NALP3 retest 41.5.
